This is one part of a sample in which the strongest signals are shown more often than they occur.
Key:
Assay in all cases: glycan array binding signal (z-score within array); higher = stronger binding
Details in all cases: glycan notation: IUPAC condensed, linker removed
[1] = biological target: Fuc(a1-2)Gal(b1-3)GlcNAc(b1-3)GalNAc
Method in brief: (§1)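 From the Consortium for Functional Glycomics database, 3228 arrays were curated, keeping only those whose protein sequence was available. Binding is given as a within-array Z-score averaged across arrays sharing a protein sequence and across linkers. Negative Z-scores can be read as non-binding.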

[2] = biological target: Fuc(a1-2)Gal(b1-3)GlcNAc(b1-3)[Fuc(a1-2)Gal(b1-3)GlcNAc(b1-6)]GalNAc
Method in brief: as §1

[3] = biological target: Fuc(a1-2)Gal(b1-4)GlcNAc(b1-2)[Fuc(a1-2)Gal(b1-4)GlcNAc(b1-4)]Man(a1-3)[Fuc(a1-2)Gal(b1-4)GlcNAc(b1-2)Man(a1-6)]Man(b1-4)GlcNAc(b1-4)GlcNAc
Method in brief: as §1

[4] = biological target: Fuc(a1-2)Gal(b1-4)[Fuc(a1-3)]GlcNAc(b1-2)[Fuc(a1-2)Gal(b1-4)[Fuc(a1-3)]GlcNAc(b1-4)]Man(a1-3)[Fuc(a1-2)Gal(b1-4)[Fuc(a1-3)]GlcNAc(b1-2)Man(a1-6)]Man(b1-4)GlcNAc(b1-4)GlcNAc
Method in brief: as §1

[5] = biological target: Fuc(a1-2)[Gal(a1-3)]Gal(b1-3)GlcNAc(b1-2)Man(a1-3)[Fuc(a1-2)[Gal(a1-3)]Gal(b1-3)GlcNAc(b1-2)Man(a1-6)]Man(b1-4)GlcNAc(b1-4)GlcNAc
Method in brief: as §1

[6] = biological target: Fuc(a1-2)[Gal(a1-3)]Gal(b1-4)Glc
Method in brief: as §1

[7] = biological target: Fuc(a1-2)[Gal(a1-3)]Gal(b1-4)GlcNAc(b1-2)Man
Method in brief: as §1

[8] = biological target: Fuc(a1-2)[Gal(a1-3)]Gal(b1-4)GlcNAc(b1-2)Man(a1-3)[Fuc(a1-2)[Gal(a1-3)]Gal(b1-4)GlcNAc(b1-2)Man(a1-6)]Man(b1-4)GlcNAc(b1-4)GlcNAc
Method in brief: as §1

[9] = biological target: Fuc(a1-2)[GalNAc(a1-3)]Gal(b1-3)GlcNAc(b1-2)Man(a1-3)[Fuc(a1-2)[GalNAc(a1-3)]Gal(b1-3)GlcNAc(b1-2)Man(a1-6)]Man(b1-4)GlcNAc(b1-4)GlcNAc
Method in brief: as §1

[10] = biological target: Fuc(a1-2)[GalNAc(a1-3)]Gal(b1-4)GlcNAc(b1-2)Man(a1-3)[Fuc(a1-2)[GalNAc(a1-3)]Gal(b1-4)GlcNAc(b1-2)Man(a1-6)]Man(b1-4)GlcNAc(b1-4)GlcNAc
Method in brief: as §1

[11] = biological target: Fuc(a1-2)[GalNAc(a1-3)]Gal(b1-4)[Fuc(a1-3)]GlcNAc
Method in brief: as §1

[12] = biological target: Fuc(a1-2)[GalNAc(a1-3)]Gal(b1-4)[Fuc(a1-3)]GlcNAc(b1-3)GalNAc
Method in brief: as §1

Fuc(a1-3)GlcNAc = biological target: Fuc(a1-3)GlcNAc
Method in brief: as §1

[13] = biological target: Fuc(a1-3)[Gal(b1-4)]GlcNAc6S
Method in brief: as §1

Fuc(a1-4)GlcNAc = biological target: Fuc(a1-4)GlcNAc
Method in brief: as §1

Fuc(b1-3)GlcNAc = biological target: Fuc(b1-3)GlcNAc
Method in brief: as §1

Gal(a1-3)Gal = biological target: Gal(a1-3)Gal
Method in brief: as §1

[14] = biological target: Gal(a1-3)Gal(b1-3)GlcNAc(b1-2)Man(a1-3)[Gal(a1-3)Gal(b1-3)GlcNAc(b1-2)Man(a1-6)]Man(b1-4)GlcNAc(b1-4)GlcNAc
Method in brief: as §1

[15] = biological target: Gal(a1-3)Gal(b1-3)[Fuc(a1-4)]GlcNAc(b1-2)Man(a1-3)[Gal(a1-3)Gal(b1-3)[Fuc(a1-4)]GlcNAc(b1-2)Man(a1-6)]Man(b1-4)GlcNAc(b1-4)GlcNAc
Method in brief: as §1

Gal(a1-3)Gal(b1-4)GlcNAc = biological target: Gal(a1-3)Gal(b1-4)GlcNAc
Method in brief: as §1

Gal(a1-4)Gal(b1-4)Glc = biological target: Gal(a1-4)Gal(b1-4)Glc
Method in brief: as §1

Gal(b1-3)GalNAc = biological target: Gal(b1-3)GalNAc
Method in brief: as §1

[16] = biological target: Gal(b1-3)GlcNAc(b1-2)Man(a1-3)[Gal(b1-3)GlcNAc(b1-2)Man(a1-6)]Man(b1-4)GlcNAc(b1-4)[Fuc(a1-6)]GlcNAc
Method in brief: as §1

[17] = biological target: Gal(b1-3)GlcNAc(b1-3)Gal(b1-4)GlcNAc(b1-3)Gal(b1-4)GlcNAc(b1-2)[Gal(b1-3)GlcNAc(b1-3)Gal(b1-4)GlcNAc(b1-3)Gal(b1-4)GlcNAc(b1-6)]Man(a1-6)[Gal(b1-3)GlcNAc(b1-3)Gal(b1-4)GlcNAc(b1-3)Gal(b1-4)GlcNAc(b1-2)Man(a1-3)]Man(b1-4)GlcNAc(b1-4)[Fuc(a1-6)]GlcNAc
Method in brief: as §1

[18] = biological target: Gal(b1-3)[Fuc(a1-4)]GlcNAc(b1-6)GalNAc
Method in brief: as §1

[19] = biological target: Gal(b1-4)GlcNAc(b1-3)Gal(b1-4)GlcNAc(b1-2)Man(a1-3)[Gal(b1-4)GlcNAc(b1-3)Gal(b1-4)GlcNAc(b1-2)Man(a1-6)]Man(b1-4)GlcNAc(b1-4)[Fuc(a1-6)]GlcNAc
Method in brief: as §1

[20] = biological target: Gal(b1-4)GlcNAc(b1-3)Gal(b1-4)GlcNAc(b1-2)[Gal(b1-4)GlcNAc(b1-3)Gal(b1-4)GlcNAc(b1-6)]Man(a1-6)[Gal(b1-4)GlcNAc(b1-3)Gal(b1-4)GlcNAc(b1-2)Man(a1-3)]Man(b1-4)GlcNAc(b1-4)GlcNAc
Method in brief: as §1

[21] = biological target: Gal(b1-4)GlcNAc(b1-3)Gal(b1-4)GlcNAc(b1-3)Gal(b1-4)GlcNAc(b1-2)Man(a1-3)[Gal(b1-4)GlcNAc(b1-3)Gal(b1-4)GlcNAc(b1-3)Gal(b1-4)GlcNAc(b1-2)Man(a1-6)]Man(b1-4)GlcNAc(b1-4)GlcNAc
Method in brief: as §1

B1: PX9961V-pdi-562-26-562 (Parabacteroides distasonis) (protein)
chain: EIFSEITTDNYYQNSNNIYAALVNNYAKAFSTGWSDARYFLQEVTADQLMIPTRGKHGYNGGEYVRLHEHKWTVEENFVYNGWAAPFQGIALCNNTLSDFENLDFSTFKLTEETKNEYIAELRALRVWNYMFLIDFFRHVPIVTDIEEVKAQSTPLEVFNFMESELLAILPDLPKNRGVSRFDQAGVASILVRLYLNAEKWIGISKYDECEQMAQAILDGKYGEYSIDPDYRGPFRSGINGYRSKENIMEFAIKKNYFEASWLYNMWMHYQDRYSLDNDWQGWNGGNLAPSRDLYGNLYQDKLGMPFEKFPDGDIRKKAFRVISNDGDYEGFFLMGTQYKFDYEKGYGFTDEVITGTEEYNGKPLVYVDQVGRFSEGETGLAKGSHVIYGEENTGYRLIKFPWLPQSKDLFQMNSIPEIRLAEIYYSLAECKYRSGDKIGAARLLDVVRKRYYKAEDWSKFSYESNISKLTDDEFVDELGREFIGERHRRIDLIRWNRFSEGAWWDKTPDATNQDVFPIPYRALNANPLLKQTTAGF
glycan array binding signal (z-score) [1]: -0.58
glycan array binding signal (z-score) [2]: 2.04
glycan array binding signal (z-score) [3]: -0.54
glycan array binding signal (z-score) [4]: -0.424
glycan array binding signal (z-score) [5]: -0.108
glycan array binding signal (z-score) [6]: -0.228
glycan array binding signal (z-score) [7]: -0.182
glycan array binding signal (z-score) [8]: 3.45
glycan array binding signal (z-score) [9]: -0.21
glycan array binding signal (z-score) [10]: 4.28
glycan array binding signal (z-score) [11]: -0.369
glycan array binding signal (z-score) [12]: 7.22
glycan array binding signal (z-score) (Fuc(a1-3)GlcNAc): -0.508
glycan array binding signal (z-score) [13]: 0.861
glycan array binding signal (z-score) (Fuc(a1-4)GlcNAc): -0.596
glycan array binding signal (z-score) (Fuc(b1-3)GlcNAc): -0.328
glycan array binding signal (z-score) (Gal(a1-3)Gal): 0
glycan array binding signal (z-score) [14]: 2.03
glycan array binding signal (z-score) [15]: 3.94
glycan array binding signal (z-score) (Gal(a1-3)Gal(b1-4)GlcNAc): 0.068
glycan array binding signal (z-score) (Gal(a1-4)Gal(b1-4)Glc): -0.099
glycan array binding signal (z-score) (Gal(b1-3)GalNAc): -0.185
glycan array binding signal (z-score) [16]: 5.1
glycan array binding signal (z-score) [17]: 4.46
glycan array binding signal (z-score) [18]: 6.13
glycan array binding signal (z-score) [19]: 4.04
glycan array binding signal (z-score) [20]: 4.58
glycan array binding signal (z-score) [21]: 4.36

Source: the supplement of paper PMC8728848
